# Source: the supplement of paper PMC8728848
# This is one part of a sample in which the strongest signals are shown more often than they occur.
# B1: MSMEG3662-2a (Mycobacterium smegmatis), A0QYH7_MYCS2 (protein)
# chain: MGDTLTAGQKLERGGSLQSGNGAYTLTLQDDGNLVLYARDKAVWSTGTNGQDVVRAEVQTDGNFVLYTAEKPVWHTDTKGKKEVKLVLQDDRNLVLYAKDGPAWSSKTDTTEPPPPAPEPEKEAEVAPAAAEEAAPAPVAEPAPAEPAPAAPPPAPPAPRTYTVVSGDTLWAIAERFYGDGSKYQQIADASGIANPDLIHPGQVLTIP
# Tests used:
# Assay in all cases: glycan array binding signal (z-score within array); higher = stronger binding
# Conditions in all cases: glycan notation: IUPAC condensed, linker removed
# [1] = target: Fuc(a1-2)Gal(b1-3)GlcNAc(b1-3)GalNAc
# Summary of the method: (§1)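 Arrays were curated from the Consortium for Functional Glycomics database, 3228 in total, and kept only where the protein sequence was available. Binding is expressed as a within-array Z-score. This score was averaged across arrays of the same protein sequence at different concentrations or buffers and across linkers, and negative values can be read as non-binding.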
# [2] = target: Fuc(a1-2)Gal(b1-3)[Fuc(a1-4)]GlcNAc(b1-2)Man(a1-3)[Fuc(a1-2)Gal(b1-3)[Fuc(a1-4)]GlcNAc(b1-2)Man(a1-3)]Man(b1-4)GlcNAc(b1-4)GlcNAc
# Summary of the method: as §1
# [3] = target: Fuc(a1-2)Gal(b1-4)GlcNAc(b1-3)GalNAc
# Summary of the method: as §1
# [4] = target: Fuc(a1-2)Gal(b1-4)GlcNAc(b1-3)[Fuc(a1-2)Gal(b1-4)GlcNAc(b1-6)]GalNAc
# Summary of the method: as §1
# [5] = target: Fuc(a1-2)Gal(b1-4)GlcNAc(b1-3)[Fuc(a1-3)[Gal(b1-4)]GlcNAc(b1-6)]Gal(b1-4)Glc
# Summary of the method: as §1
# [6] = target: Fuc(a1-2)[Gal(a1-3)]Gal(b1-3)GlcNAc(b1-2)Man(a1-3)[Fuc(a1-2)[Gal(a1-3)]Gal(b1-3)GlcNAc(b1-2)Man(a1-6)]Man(b1-4)GlcNAc(b1-4)GlcNAc
# Summary of the method: as §1
# [7] = target: Fuc(a1-2)[Gal(a1-3)]Gal(b1-4)Glc
# Summary of the method: as §1
# [8] = target: Fuc(a1-2)[Gal(a1-3)]Gal(b1-4)GlcNAc(b1-3)[Fuc(a1-2)[Gal(a1-3)]Gal(b1-4)GlcNAc(b1-6)]GalNAc
# Summary of the method: as §1
# [9] = target: Fuc(a1-2)[Gal(a1-3)]Gal(b1-4)GlcNAc(b1-6)GalNAc
# Summary of the method: as §1
# [10] = target: Fuc(a1-2)[GalNAc(a1-3)]Gal(b1-4)GlcNAc(b1-2)Man
# Summary of the method: as §1
# [11] = target: Fuc(a1-3)[Gal3S(b1-4)]GlcNAc
# Summary of the method: as §1
# [12] = target: Fuc(a1-3)[GalNAc(b1-4)]GlcNAc
# Summary of the method: as §1
# [13] = target: Fuc(a1-4)GlcNAc
# Summary of the method: as §1
# [14] = target: Gal(a1-3)[Gal(a1-4)]Gal(b1-4)GlcNAc
# Summary of the method: as §1
# [15] = target: Gal(b1-3)GlcNAc(b1-3)Gal(b1-4)GlcNAc(b1-2)[Gal(b1-3)GlcNAc(b1-3)Gal(b1-4)GlcNAc(b1-6)]Man(a1-6)[Gal(b1-3)GlcNAc(b1-3)Gal(b1-4)GlcNAc(b1-2)Man(a1-3)]Man(b1-4)GlcNAc(b1-4)[Fuc(a1-6)]GlcNAc
# Summary of the method: as §1
# [16] = target: Gal(b1-3)[Neu5Ac(a2-6)]GalNAc
# Summary of the method: as §1
# [17] = target: Gal(b1-3)[Neu5Ac(b2-6)]GalNAc
# Summary of the method: as §1
# [18] = target: Gal(b1-4)GlcNAc(a1-6)Gal(b1-4)GlcNAc
# Summary of the method: as §1
# [19] = target: Gal(b1-4)GlcNAc(b1-2)[Gal(b1-4)GlcNAc(b1-4)]Man(a1-3)[Gal(b1-4)GlcNAc(b1-2)[Gal(b1-4)GlcNAc(b1-6)]Man(a1-6)]Man(b1-4)GlcNAc(b1-4)GlcNAc
# Summary of the method: as §1
# [20] = target: Gal(b1-4)GlcNAc(b1-2)[Gal(b1-4)GlcNAc(b1-4)]Man(a1-3)[GlcNAc(b1-4)][Gal(b1-4)GlcNAc(b1-2)[Gal(b1-4)GlcNAc(b1-6)]Man(a1-6)]Man(b1-4)GlcNAc(b1-4)GlcNAc
# Summary of the method: as §1
# [21] = target: Gal(b1-4)GlcNAc(b1-3)Gal(b1-4)GlcNAc(b1-3)Gal(b1-4)GlcNAc(b1-3)Gal(b1-4)GlcNAc(b1-3)Gal(b1-4)GlcNAc(b1-2)Man(a1-3)[Gal(b1-4)GlcNAc(b1-3)Gal(b1-4)GlcNAc(b1-3)Gal(b1-4)GlcNAc(b1-3)Gal(b1-4)GlcNAc(b1-3)Gal(b1-4)GlcNAc(b1-2)Man(a1-6)]Man(b1-4)GlcNAc(b1-4)[Fuc(a1-6)]GlcNAc
# Summary of the method: as §1
# [22] = target: Gal(b1-4)GlcNAc(b1-3)Gal(b1-4)GlcNAc(b1-3)[Gal(b1-4)GlcNAc(b1-3)Gal(b1-4)GlcNAc(b1-6)]GalNAc
# Summary of the method: as §1
# [23] = target: Gal3S(b1-4)Glc6S
# Summary of the method: as §1
# [24] = target: Gal6P(b1-4)GlcNAc
# Summary of the method: as §1
# [25] = target: Glc(a1-6)Glc(a1-6)Glc(a1-6)Glc
# Summary of the method: as §1
# [26] = target: GlcNAc(b1-3)Gal(b1-4)GlcNAc(b1-2)[GlcNAc(b1-3)Gal(b1-4)GlcNAc(b1-6)]Man(a1-6)[GlcNAc(b1-3)Gal(b1-4)GlcNAc(b1-2)Man(a1-3)]Man(b1-4)GlcNAc(b1-4)GlcNAc
# Summary of the method: as §1
# [27] = target: GlcNAc(b1-3)Gal(b1-4)GlcNAc(b1-3)Gal(b1-4)GlcNAc
# Summary of the method: as §1
# [28] = target: GlcNAc(b1-3)Gal(b1-4)GlcNAc(b1-3)GalNAc
# Summary of the method: as §1
# [29] = target: GlcNAc(b1-4)GlcNAc(b1-4)GlcNAc
# Summary of the method: as §1
# [30] = target: GlcNAc(b1-4)GlcNAc(b1-4)GlcNAc(b1-4)GlcNAc(b1-4)GlcNAc
# Summary of the method: as §1
# [31] = target: GlcNAc(b1-4)GlcNAc(b1-4)GlcNAc(b1-4)GlcNAc(b1-4)GlcNAc(b1-4)GlcNAc
# Summary of the method: as §1
# [32] = target: MurNAc(b1-4)GlcNAc
# Summary of the method: as §1
# [33] = target: Neu5Ac(a2-3)Gal(b1-3)GlcNAc
# Summary of the method: as §1
# [34] = target: Neu5Ac(a2-3)Gal(b1-4)Glc
# Summary of the method: as §1
# [35] = target: Neu5Ac(a2-3)Gal(b1-4)GlcNAc(b1-3)Gal
# Summary of the method: as §1
# [36] = target: Neu5Ac(a2-3)Gal(b1-4)GlcNAc(b1-3)Gal(b1-4)GlcNAc
# Summary of the method: as §1
# [37] = target: Neu5Ac(a2-3)Gal(b1-4)GlcNAc(b1-6)GalNAc
# Summary of the method: as §1
# [38] = target: Neu5Ac(a2-3)Gal(b1-4)[Fuc(a1-3)]GlcNAc
# Summary of the method: as §1
# [39] = target: Neu5Ac(a2-3)Gal(b1-4)[Fuc(a1-3)]GlcNAc(b1-3)Gal(b1-4)[Fuc(a1-3)]GlcNAc(b1-3)Gal(b1-4)[Fuc(a1-3)]GlcNAc
# Summary of the method: as §1
# [40] = target: Neu5Ac(a2-3)Gal(b1-4)[Fuc(a1-3)]GlcNAc(b1-3)GalNAc
# Summary of the method: as §1
# [41] = target: Neu5Ac(a2-3)GalNAc
# Summary of the method: as §1
# [42] = target: Neu5Ac(a2-3)[Neu5Ac(a2-6)]GalNAc
# Summary of the method: as §1
# [43] = target: Neu5Ac(a2-6)Gal(b1-4)Glc
# Summary of the method: as §1
# [44] = target: Neu5Ac(a2-6)Gal(b1-4)GlcNAc(b1-2)Man(a1-3)[Neu5Ac(a2-6)Gal(b1-4)GlcNAc(b1-2)Man(a1-6)]Man(b1-4)GlcNAc(b1-4)GlcNAc
# Summary of the method: as §1
# [45] = target: Neu5Ac(a2-6)Gal(b1-4)GlcNAc(b1-2)Man(a1-6)[Man(a1-3)]Man(b1-4)GlcNAc(b1-4)GlcNAc
# Summary of the method: as §1
# [46] = target: Neu5Ac(a2-6)Gal(b1-4)GlcNAc(b1-3)Gal(b1-4)GlcNAc(b1-3)Gal(b1-4)GlcNAc(b1-2)Man(a1-3)[Neu5Ac(a2-6)Gal(b1-4)GlcNAc(b1-3)Gal(b1-4)GlcNAc(b1-3)Gal(b1-4)GlcNAc(b1-2)Man(a1-6)]GalNAc
# Summary of the method: as §1
# [47] = target: Neu5Ac(a2-6)Gal(b1-4)GlcNAc(b1-3)Gal(b1-4)[Fuc(a1-3)]GlcNAc(b1-3)Gal(b1-4)[Fuc(a1-3)]GlcNAc
# Summary of the method: as §1
# [48] = target: Neu5Ac(a2-6)GlcNAc(b1-4)GlcNAc(b1-4)GlcNAc
# Summary of the method: as §1
# [49] = target: Neu5Ac(a2-8)Neu5Ac(a2-3)Gal(b1-3)GalNAc(b1-4)[Neu5Ac(a2-8)Neu5Ac(a2-3)]Gal(b1-4)Glc
# Summary of the method: as §1
# [50] = target: Neu5Ac(a2-8)Neu5Ac(a2-8)Neu5Ac
# Summary of the method: as §1
binder,measurement,setting,value
B1,glycan array binding signal (z-score),[1],-0.084
same,glycan array binding signal (z-score),[2],0.02
same,glycan array binding signal (z-score),[3],0.35
same,glycan array binding signal (z-score),[4],-0.023
same,glycan array binding signal (z-score),[5],-0.103
same,glycan array binding signal (z-score),[6],-0.102
same,glycan array binding signal (z-score),[7],-0.24
same,glycan array binding signal (z-score),[8],0.285
same,glycan array binding signal (z-score),[9],-0.124
same,glycan array binding signal (z-score),[10],-0.046
same,glycan array binding signal (z-score),[11],-0.028
same,glycan array binding signal (z-score),[12],0.413
same,glycan array binding signal (z-score),[13],11.1
same,glycan array binding signal (z-score),[14],-0.039
same,glycan array binding signal (z-score),[15],0.25
same,glycan array binding signal (z-score),[16],-0.105
same,glycan array binding signal (z-score),[17],0.064
same,glycan array binding signal (z-score),[18],-0.067
same,glycan array binding signal (z-score),[19],-0.118
same,glycan array binding signal (z-score),[20],-0.186
same,glycan array binding signal (z-score),[21],0.159
same,glycan array binding signal (z-score),[22],0.038
same,glycan array binding signal (z-score),[23],-0.107
same,glycan array binding signal (z-score),[24],-0.205
same,glycan array binding signal (z-score),[25],-0.182
same,glycan array binding signal (z-score),[26],-0.017
same,glycan array binding signal (z-score),[27],-0.131
same,glycan array binding signal (z-score),[28],-0.121
same,glycan array binding signal (z-score),[29],3.59
same,glycan array binding signal (z-score),[30],8.12
same,glycan array binding signal (z-score),[31],13.9
same,glycan array binding signal (z-score),[32],1.49
same,glycan array binding signal (z-score),[33],-0.039
same,glycan array binding signal (z-score),[34],0.572
same,glycan array binding signal (z-score),[35],-0.15
same,glycan array binding signal (z-score),[36],0.065
same,glycan array binding signal (z-score),[37],-0.234
same,glycan array binding signal (z-score),[38],-0.124
same,glycan array binding signal (z-score),[39],-0.044
same,glycan array binding signal (z-score),[40],0.43
same,glycan array binding signal (z-score),[41],-0.06
same,glycan array binding signal (z-score),[42],-0.161
same,glycan array binding signal (z-score),[43],-0.068
same,glycan array binding signal (z-score),[44],-0.046
same,glycan array binding signal (z-score),[45],-0.14
same,glycan array binding signal (z-score),[46],0.293
same,glycan array binding signal (z-score),[47],-0.129
same,glycan array binding signal (z-score),[48],1.58
same,glycan array binding signal (z-score),[49],0.097
same,glycan array binding signal (z-score),[50],-0.147
